# Experimental data from PubChem BioAssay AID504636 (National Center for Advancing Translational Sciences (NCATS), 2011).
# About 490 (45%) of roughly 1,100 compounds were called active. Another 33% or so got no clear call; they are omitted. Calls come from the whole dose curve. The set was probably picked from earlier hits. The full list was thinned out, with actives kept by preference.
# Biological target: ATP-dependent 6-phosphofructokinase (Trypanosoma brucei brucei) (UniProt O15648)
# Assay: Tb PFK orthogonal confirmatory assay using ATP depletion (Kinase-Glo Plus) as an alternative measure of Tb PFK activity: Hit Validation; note: nearly all actives have a fitted effect of over 60% in size
# Conditions: Tb PFK enzyme, Kinase-Glo Plus luminescence; series mostly up to 57.5 µM
# Text: Various species of the protozoan family Trypanosomatidae are responsible for a range of serious human diseases in tropical and subtropical areas of the world. […] Many of the disorders caused by trypanosomatids are fatal if left untreated, but most currently used drugs are inefficient and toxic.
# Oxidative metabolism involving the mitochondrial tricarboxylic acid cycle and oxidative phosphorylation are repressed in these parasites, and recent RNA interference (RNAi) experiments have shown that even partial depletion of certain individual glycolytic enzymes can lead to the death of cultured parasites. One such glycolytic enzyme, phosphofructokinase (PFK), catalyzes the formation of fructose-1,6-bisphosphate (F1,6BP) and ADP from fructose-6-phosphate (F6P) and ATP, and in many metabolic circumstances makes an important contribution to the control of flux through the glycolytic pathway. As a specific glycolytic target, PFK is particularly attractive as it catalyzes the first irreversible step in glycolysis, and structural and kinetic studies have shown very substantial and essential differences from corresponding host enzymes, allowing for the discovery of parasite-selective inhibitors.
# The primary qHTS data of T. brucei PFK and ADP-Glo confirmatory data are available in PubChem (AIDs: 485367 and 485368). A luminescent secondary assay was also performed that used luciferase-based nucleotide detection (Kinase-Glo Plus, Promega) similar to the qHTS, but which used ATP (rather than ADP) concentration as an alternate measure of T. brucei PFK activity. The assay measures substrate depletion (ATP) rather than product formation (ADP), coupled to an identical manner of luciferase-based signal detection. As such, compounds which truly act on T. brucei PFK produce a change in signal in the opposite direction of the primary qHTS assay, while compounds which affect the final luciferase reaction produce signal changes in identical directions. Compounds were screened as a concentration-titration series that ranged from 57uM to 0.7nM.
# 1. Verlinde, C.L., et al., Glycolysis as a target for the design of new anti-trypanosome drugs. Drug Resist Updat, 2001. 4(1): p. 50-65.
# 2. Albert, M.A., et al., Experimental and in silico analyses of glycolytic flux control in bloodstream form Trypanosoma brucei. J Biol Chem, 2005. 280(31): p. 28306-15.
# 3. […] J Mol Biol, 2009. 385(5): p. 1519-33.
# NIH Molecular Libraries Probe Production Network [MLPCN]
# NIH Chemical Genomics Center [NCGC]
# PI Name: Dr. Malcolm Walkinshaw
# Substrate buffer was dispensed into white, solid 1536-well plates at 3ul/well in 0.1M triethanolamine (TEA) buffer, pH 8.0, containing final concentrations of 5 mM MgCl2, 0.01% Tween20, 0.5 mM fructose-6-phosphate (F6P) and 0.1mM ATP. Then, 23nl of compounds or DMSO were delivered to each well using a pin tool. One ul T. brucei PFK (0.1M TEA, 0.01% Tween20, 0.1% bovine serum albumin (BSA) and 1.25nM PFK, final concentrations) was then dispensed, and plates were incubated at room temperature for 45 min. The luminescent detection reagent, Kinase-Glo Plus (Promega), was then added at 2ul/well and incubated for ten minutes at room temperature. The plates were measured on a ViewLux plate reader for luminescent signal using a clear filter with a one second exposure. The %Activity was determined from the corrected luminescence values. As no specific T. brucei PFK inhibitors have been identified in the literature, 1x (1.25nM) and 0x PFK enzyme controls (untreated) were included to normalize %Activity of identified inhibitors; 0x enzyme values corresponded to 100%Activity (full inhibition), while 1x PFK enzyme values were used to normalize 0% Activity (no inhibition). The Kinase-Glo Plus protocol varies from the primary screen in that it measures ATP, rather than ADP, concentration, and thus provides a measure of substrate depletion, rather than of product formation.
# […]
# Potency is the fitted concentration of half-maximal effect.
# Chain of ATP-dependent 6-phosphofructokinase (Trypanosoma brucei brucei) (O15648 whole entry, looked up): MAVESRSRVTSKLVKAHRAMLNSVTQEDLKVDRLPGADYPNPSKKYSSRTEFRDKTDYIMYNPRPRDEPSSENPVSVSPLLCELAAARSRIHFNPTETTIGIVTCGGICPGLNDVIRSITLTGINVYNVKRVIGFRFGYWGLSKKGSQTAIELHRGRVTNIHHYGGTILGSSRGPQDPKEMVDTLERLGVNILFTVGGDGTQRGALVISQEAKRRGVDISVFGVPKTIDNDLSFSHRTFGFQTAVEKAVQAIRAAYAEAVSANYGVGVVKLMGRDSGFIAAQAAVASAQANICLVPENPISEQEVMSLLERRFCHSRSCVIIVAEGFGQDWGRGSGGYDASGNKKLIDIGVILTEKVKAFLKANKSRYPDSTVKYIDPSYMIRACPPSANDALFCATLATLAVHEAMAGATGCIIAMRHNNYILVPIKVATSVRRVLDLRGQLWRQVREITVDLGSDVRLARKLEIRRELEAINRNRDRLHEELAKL
row,SMILES,Potency
1,CC(C)(C)c1nnc(NC(=O)C2c3ccccc3Oc3ccccc32)s1,19 µM (active)
2,O=[N+]([O-])c1c(NCCO)cc(Sc2nc3ccccc3s2)c2nonc12,0.601 µM (active)
3,O=C(Cc1ccc([N+](=O)[O-])cc1)N/N=C/c1ccco1,19 µM (active)
4,Cn1sc(=O)c2cc(S(=O)(=O)NC3CC3)ccc21,7.57 µM (active)
5,C/C=C\C=C\C(=O)N1CC2(CC(c3cccc(NC(=O)/C(C)=C\C)c3)=NO2)C[C@H]1C(N)=O (stereo partly specified),9.53 µM (active)
6,Cc1ccc(-c2nn(-c3ccccc3)cc2/C=C2\SC(=S)N(CCCCCC(=O)O)C2=O)o1,9.53 µM (active)
7,Nc1nc(SCc2ccc([N+](=O)[O-])cc2)c2ncn(C3OC(CO)C(O)C3O)c2n1 (stereo unspecified),23.9 µM (active)
8,Cc1c(C)c2ccc(OCC(=O)N3CCN(c4cccc(Cl)c4)CC3)cc2oc1=O,4.78 µM (active)
9,N/C(=N\OC(=O)Nc1ccc(Cl)c(Cl)c1)c1ncc(C(F)(F)F)cc1Cl,26.9 µM (active)
10,OC(CNCc1ccc(Cl)c(Cl)c1)c1ccccc1 (stereo unspecified),21.3 µM (active)
11,O=C1CSC(=S)N1c1ccc(Cl)c(Cl)c1,inactive
12,CCc1ccc(NC(=O)C(=O)NNC(=O)c2cccs2)cc1,inactive
13,O=C(CSc1nc(O)c(Cc2ccccc2)c(=O)[nH]1)Nc1nc2c(s1)CCCC2,6.75 µM (active)
14,O=c1ccnc(Nc2ccc(Cl)cc2)[nH]1,21.3 µM (active)
15,COC(=O)c1[nH]c2ccccc2c1NC(=O)CN1CCCc2ccccc21,inactive
16,OCCN1CCN(C(=S)c2ccc(-c3ccccc3)cc2)CC1,9.53 µM (active)
17,N#Cc1cccc(CSc2ncnc(N)n2)c1,13.5 µM (active)
18,Cc1nc(N)nc(SCc2ccc([N+](=O)[O-])cc2)c1N,10.7 µM (active)

row,SMILES,Potency
1,Cc1ccc(C)c(-c2nnc(NC(=O)CS(=O)(=O)c3ccccc3)o2)c1,inactive
2,CCOc1cccc(/C=N/N2C(=O)CSC2=S)c1O,30.1 µM (active)
3,O=C(NCc1ccc(Cl)c(Cl)c1)c1cccnc1,13.5 µM (active)
4,FC(F)(F)C1CCCN(c2nsc3ccccc23)C1 (stereo unspecified),2.69 µM (active)
5,Cn1nnnc1NCc1ccc(Cl)c(Cl)c1,10.7 µM (active)
6,COc1ccc(N/C=C(\C2OC(=O)c3ccccc32)[N+](=O)[O-])cc1 (stereo unspecified),inactive
7,COC(=O)CC(=O)N1CCN(c2ccc(Cl)c(Cl)c2)CC1,23.9 µM (active)
8,O=C1CSC(=S)N1/N=C/c1ccc(O)c([N+](=O)[O-])c1,inactive
9,Cc1nn(Cc2ccc(Cl)c(Cl)c2)c(C)c1NC(=O)c1cc(C2CC2)on1,5.36 µM (active)
10,Cc1ccc(NC(=O)c2cc(-c3ccc(C)o3)nc3ccccc23)nc1,6.75 µM (active)
11,O=[N+]([O-])/C=C/c1ccc2c(ccn2Cc2ccccc2)c1,10.7 µM (active)
12,CCn1nc(C(=O)NNS(=O)(=O)c2cc(/C=C/C(=O)O)cc(OC)c2OC)c2ccccc2c1=O,inactive
13,O=c1[nH]c(=S)[nH]c2[nH]c(=S)[nH]c12,1.35 µM (active)
14,C=CC1=C(C(=O)O)N2C(=O)[C@@H](NC(=O)/C(=N\OCC(=O)O)c3csc(N)n3)[C@H]2SC1,2.69 µM (active)
15,O=c1[nH]c2ccccc2n2c(-c3ccccc3)nnc12,6.01 µM (active)
16,Cc1cccc(-n2c(N)c(C(=O)N3CCN(C)CC3)sc2=S)c1,6.01 µM (active)
17,C=C(C)C(=O)Nc1cccc(C2=NOC3(C2)C[C@H](C(N)=O)N(C(=O)C(c2ccccc2)c2ccccc2)C3)c1 (stereo partly specified),1.51 µM (active)
18,Cn1ccc(=Nc2ccc(NC(=O)c3ccc(N=c4ccn(C)c5ccc([N+](=O)[O-])cc45)cc3)cc2)cc1,inactive
